# Screening data (PubChem)
# PrPC surface inh – inhibitors of human cell surface prion protein PrPC, primary screen, cell-based, TR-FRET | TR-FRET read-out | inhibition, % at 13.8 µM | 370,000 compounds, 0.43% hits | AID 720596, 2013; in the data active means inhibition above about 24%; further: 0% = median of the test wells and 100% = reference compound wells
# Mtb FBA inh – Mtb FBA enzyme inhibitors, primary screen, biochemical, fluorescence, strain H37Rv; Fructose-bisphosphate aldolase (Mycobacterium tuberculosis (strain ATCC 25618 / H37Rv)), …; purified M. tuberculosis FBA, fluorescence read-out; inhibition, % at 1 µM; 360,000 compounds, 2.3% hits; in the data active means inhibition above about 27%;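 further: 0% = vehicle and 100% = reference inhibitor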
# Target sequence (P9WQA3 whole entry, looked up): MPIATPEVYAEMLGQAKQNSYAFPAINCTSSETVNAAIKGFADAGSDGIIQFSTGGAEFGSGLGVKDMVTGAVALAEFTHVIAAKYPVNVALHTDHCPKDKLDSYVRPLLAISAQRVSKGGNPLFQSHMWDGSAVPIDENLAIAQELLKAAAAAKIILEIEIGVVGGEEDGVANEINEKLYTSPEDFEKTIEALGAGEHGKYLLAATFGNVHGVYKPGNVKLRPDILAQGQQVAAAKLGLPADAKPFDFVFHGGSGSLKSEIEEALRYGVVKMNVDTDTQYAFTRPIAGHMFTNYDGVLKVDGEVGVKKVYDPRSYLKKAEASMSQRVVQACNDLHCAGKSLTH
# GDH-TPI counter – GDH-TPI coupling enzyme inhibitors, primary screen, artefact control for M. tuberculosis FBA inhibitor project, biochemical, absorbance, full deck. 360,000 compounds, 1.2% hits. inhibition, % at 4.8 µM. GDH-TPI coupled enzyme counterscreen, NADH absorbance; in the data active means inhibition above about 30%;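 further: 0% = DMSO wells and 100% = wells lacking the enzyme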
# RecA intein inh – Mtb RecA intein splicing inhibitors, primary screen, biochemical, fluorescence, HTS | cell-free RecA intein splicing | AID 2221, 2009 | inhibition, % (test concentration not listed) | 290,000 compounds, 0.75% hits; in the data active means inhibition above about 30%;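 further: 0% = vehicle wells and 100% = reference inhibitor control wells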
# BJeLR lethal – MLPCN primary cell-based screen for lethality selective to Ras in HRASV12 cells. inhibition, % (concentration not given with the values). BJeLR (HRASV12) viability, CellTiter-Glo ATP luminescence, 48 h. 300,000 compounds, 0.17% hits; in the data active means inhibition above about 50%
# The depositor's hits bear a star; x = no result shown; + = active, no number. The list is not random: actives were taken first. Their share in the collection is about 4.2%.
SMILES,PrPC surface inh,Mtb FBA inh,GDH-TPI counter,RecA intein inh,BJeLR lethal
O=C(O)c1cccc(Cn2c(Cl)c(/C=N/NC(=O)c3ccccc3)sc2=O)c1,-14.2,-7.0,55.5*,2.3,7.0
Cc1ccccc1OCC(O)CNC1CCC(NCC(O)COc2ccccc2C)CC1 (centres undefined),-1.2,3.2,0.0,-1.4,89.4*
COc1ccc2c(c1)cc(C(=O)N/N=C/c1c(O)c(C(=O)O)cc3ccccc13)n2C,-2.5,-1.8,31.9*,-15.7,7.3
CN(Cc1ccccc1)c1ccc(S(=O)(=O)N2CCC(C(=O)O)CC2)cc1[N+](=O)[O-],4.8,+,0.6,1.7,x
COc1ccc(C2=CC(=O)C=CC2=O)cc1,x,x,x,30.2,98.6*
Cc1ccc(C(CC(=O)c2ccco2)SCCO)cc1 (centres undefined),4.6,0.8,32.8*,2.2,0.9
CCCCOCCCNC(=O)C[C@H]1C[C@@]2(C(=O)OC)C(=C[C@H](C3CCCC3)O[C@@H]2C)N(Cc2ccccc2)C1=O,-7.1,x,x,x,x
CCCc1cc(=O)oc2cc(OCC(=O)N3CCC(C(N)=O)CC3)ccc12,0.5,26.1,10.8,x,-3.4
Cc1ccc(S(=O)(=O)c2c(C)cc(-c3ccccc3)[nH]c2=O)cc1,-5.2,81.1*,27.5,0.8,-4.2
COc1cccc(C(=O)N(CCN2CCOCC2)Cc2ccc(OC)c(OC)c2)c1,-0.5,x,x,x,x
N#CC(/C(=N/S(=O)(=O)c1cccs1)c1ccccc1)c1nc2ccccc2[nH]1 (centres undefined),6.1,-2.3,43.1*,-4.8,8.3
O=C(CN1C(=O)S/C(=C\c2ccc(F)cc2)C1=O)NC1C=CS(=O)(=O)C1 (centres undefined),-4.0,1.3,32.8*,1.8,11.5
CN[C@@H](C)C(=O)NC[C@H]1O[C@@H](n2cnc3c(=O)[nH]c(N)nc32)[C@H](O)[C@@H]1O,-12.3,1.1,x,x,x
COc1ccc(-c2ccc(SC)nn2)cc1,-0.8,4.2,-1.2,-1.6,65.5*
CN(N)C(=S)NCc1ccccc1,-4.6,+,-3.4,-1.4,-0.5
Cc1cc(=O)[nH]c(N/N=C/c2cc(C)n(CC(F)(F)F)c2C)n1,1.4,2.9,40.3*,-3.5,7.5
O=C1OCCN1C(=O)[C@H]1[C@H](c2ccc(F)cc2)C(c2cccc(Cl)c2)=NN1c1ccc(Br)cc1,-1.0,97.2*,0.9,x,x
COC(=O)CNC(=O)CNC1(C(=O)NCCc2c[nH]c3ccccc23)CCCCC1,-2.7,x,x,x,x
Cc1cc(C)c(CNC(=O)c2cc(C3CC3)nc3c2cnn3C(C)C)c(=O)[nH]1,0.9,7.0,8.4,x,x
NC1=NC(=O)C(=Cc2ccccc2)S1,-8.4,2.8,31.0*,x,x
Cc1ccc(CCNc2ccc3ccccc3c2)cn1,2.9,2.7,12.2,38.1*,0.1
Cc1ccccc1CN1CCCCC(NC(=O)c2ccc(N(C)C)cc2)C1=O (centres undefined),4.1,x,x,x,x
CC(=O)COc1ccc2c3c(c(=O)oc2c1C)CCCCC3,7.9,115.2*,16.2,-0.4,-6.5
COc1ccc(OC)c(Nc2c3ccccc3nc3ccccc23)c1,2.4,2.2,-1.7,15.6,23.7
CCCCC[C@H]1CCCCC[C@@H](O)C[C@@H](O)[C@@H](O)/C=C/C(=O)O1,-5.3,x,x,x,x
SMILES,PrPC surface inh,Mtb FBA inh,GDH-TPI counter,RecA intein inh,BJeLR lethal
CC(C)S(=O)(=O)N[C@@H]1c2cc3c(cc2[C@H](c2ccccc2)[C@H]1C)OCO3,-8.9,x,x,x,x
CCCC1CCC2(CC1)CCC2OC(=O)Nc1ccc(C)cc1 (centres undefined),8.1,x,x,x,x
COc1ccc(C2c3ccc(O)cc3Oc3ncn4nc(-c5ccccn5)nc4c32)cc1 (centres undefined),-2.4,3.8,36.4*,0.8,-18.4
COc1ccc(CNC(=O)C2(C)Cc3c(-c4ccccc4)ccnc3O2)cc1OC (centres undefined),-2.0,0.1,3.5,x,x
CCN(C(=O)c1cc2c(=O)n3ccccc3nc2n1CCCOC)C1CCCCC1,-6.8,117.7*,16.5,2.0,-1.9
CCCC1CCC2(CCCN2CCOC(=O)Nc2ccc(F)cc2)CC1 (centres undefined),-4.9,x,x,x,x
Cc1cccn2c(=O)c3cc(C(=O)N4CC(C)CC(C)C4)sc3nc12 (centres undefined),-7.0,5.2,3.7,-13.7,-2.2
Cc1cc(OCc2ccc([N+](=O)[O-])cc2)c2c3c(c(=O)oc2c1)CCCC3,-0.5,6.4,1.8,-0.4,14.9
